# A selection: hits, their analogues and other compounds. The true share with any hit is near 4.6%.
# ADAM17 inh = ADAM17 inhibitors, primary screen, biochemical, QFRET; Disintegrin and metalloproteinase domain-containing protein 17 (Homo sapiens), P78536; recombinant ADAM17, EDANS/DABCYL FRET peptide cleavage; inhibition, % at 6.95 µM; hit rate 0.83% among 370,000;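 active = inhibition above the mean of compounds lying between control limits plus 3 SD, set per campaign, cut at about 8.5% in these data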;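 note: 0% = DMSO-only wells as the low control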
# FAS TE block = FAS thioesterase domain inhibitors, primary screen, biochemical, fluorescence intensity, uHTS | recombinant FAS-TE, OMFH fluorogenic substrate, fluorescence endpoint | inhibition, % at 15 µM | hit rate 0.67% among 360,000 | AID 602261, 2012;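 active = compounds whose normalised, plate-corrected inhibition of enzyme fluorescence in the single-dose primary screen is 50% or more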;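 note: 0% = DMSO with enzyme and 100% = substrate without enzyme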
# ADAM10 inh = human ADAM10 inhibitors, primary screen, biochemical, QFRET, HTS | recombinant ADAM10, EDANS/DABCYL FRET peptide cleavage, 3 h | Disintegrin and metalloproteinase domain-containing protein 10 (Homo sapiens), O14672 | hit rate 0.62% among 370,000 | inhibition, % at 7 µM;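 active = inhibition above a per-campaign cutoff equal to the mean of compounds falling between control-based bounds plus 3 SD, cut at about 20% in these data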;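 note: 0% = DMSO wells while the 100% control is not disclosed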
# Target sequence (O14672 214-748 limits assumed): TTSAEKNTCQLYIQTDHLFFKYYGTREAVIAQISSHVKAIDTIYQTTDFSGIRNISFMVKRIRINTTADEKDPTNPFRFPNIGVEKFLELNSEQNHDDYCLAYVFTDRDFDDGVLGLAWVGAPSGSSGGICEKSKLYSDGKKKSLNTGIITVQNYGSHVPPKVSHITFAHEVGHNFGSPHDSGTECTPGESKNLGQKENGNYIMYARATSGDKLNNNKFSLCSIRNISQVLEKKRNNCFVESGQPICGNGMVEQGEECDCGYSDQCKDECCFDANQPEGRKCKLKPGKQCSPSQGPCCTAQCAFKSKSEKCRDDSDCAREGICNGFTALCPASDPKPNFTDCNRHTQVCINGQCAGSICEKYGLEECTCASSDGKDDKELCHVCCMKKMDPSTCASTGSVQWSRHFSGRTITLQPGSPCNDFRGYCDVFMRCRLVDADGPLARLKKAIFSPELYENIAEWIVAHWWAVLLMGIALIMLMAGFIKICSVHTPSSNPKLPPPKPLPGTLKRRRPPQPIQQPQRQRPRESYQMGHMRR
# KLK7 zymogen act = proKLK7 zymogen activators, primary screen, biochemical, fluorescence intensity | purified proKLK7, EDANS-DABCYL substrate fluorescence; 100% is mature enzyme control, 0% vehicle | hit rate 0.9% among 370,000 | Kallikrein-7 (Homo sapiens), P49862 | activation, % at 7 µM;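 active = activation above the mean of all tested compounds plus 3 SD, computed per campaign excluding outliers beyond control limits, cut at about 13% in these data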
# NR3A LBD binder = binders of NR3A ligand-binding domain, primary screen, biophysical, differential scanning fluorimetry, uHTS; Glutamate receptor ionotropic, NMDA 3A (GRIN3A) ligand-binding domain; NR3A LBD differential scanning fluorimetry, Tm shift; 0% = protein alone, 100% = glycine-bound protein; Tm shift relative to glycine control, % at 25 µM; hit rate 2.5% among 340,000;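 active = melting temperature shift of at least 10% of the positive control shift, at one fixed dose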
# ADAM10 ctr = ADAM10 inhibitors, counter-screen for ADAM17 exosite inhibitor project, biochemical, FRET, human ADAM10; shares compounds with ADAM17 inh; recombinant ADAM10, EDANS/DABCYL FRET peptide cleavage, 3 h; inhibition, % at 6.95 µM; hit rate 47% among 2,900; AID 743256, 2014;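 active = mean inhibition over the triplicate runs exceeds the activity threshold set in the earlier primary screen, cut at about 20% in these data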;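 note: 0% = DMSO wells and 100% = marimastat wells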
# ADAM17 confirm = ADAM17 inhibitors, hit retest, confirmation, biochemical, QFRET peptide cleavage. AID 743257, 2014. shares compounds with ADAM17 inh. inhibition, % at 6.95 µM. hit rate 65% among 2,900. recombinant ADAM17, EDANS/DABCYL QFRET peptide cleavage;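 active = mean inhibition across replicates above the hit cutoff set in the primary screen, cut at about 8.5% in these data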;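 note: 0% = DMSO wells and 100% = marimastat wells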
# * marks the source's active call; other numbers are inactive results; nt = no result shown.
SMILES,ADAM17 inh,FAS TE block,ADAM10 inh,KLK7 zymogen act,NR3A LBD binder,ADAM10 ctr,ADAM17 confirm
Cc1ccc(N(CC(=O)NCc2cccnc2)S(C)(=O)=O)cc1C,10*,0,13,0,4,0,1
COc1ccc(CNC(=O)C[C@@H]2C[C@H]3c4cc(NC(=O)C5CCC5)ccc4O[C@H]3[C@@H](CO)O2)cc1,-5,-6,-11,1,nt,nt,nt
O=C(Nc1cccc(S(=O)(=O)NCc2ccco2)c1)c1cc(-c2ccccc2)nc2ccccc12,10*,35,16,-3,7,31*,17*
COc1ccc(-c2csc(NC(=O)CN3C(=O)CCC3=O)n2)cc1,-5,-3,-14,0,-1,nt,nt
OC(c1ccccc1)(c1ccccc1)C1CCN(CCCOc2cccc(F)c2)CC1,-5,nt,-10,0,nt,nt,nt
O=S(=O)(Cc1ccc(Cl)cc1)C1CCCCC1O (stereo not given),11*,-3,7,0,1,-11,-3
CCOC(=O)Cc1csc(NC(=O)c2ccc(Cl)s2)n1,-3,1,7,0,2,nt,nt
O=C(CCNS(=O)(=O)c1ccccc1)NCCCSc1ccccc1,-3,-2,-8,0,4,nt,nt
COCCNC(=S)N(C)[C@H]1C[C@H]2c3[nH]c4cccc(-c5ccccc5)c4c3CCN2C(=O)[C@H]1[C@H](C)O,-77,nt,-303,-6,nt,nt,nt
CC1CN(S(=O)(=O)c2ccc(NC(=O)c3cc(-c4ccccc4O)n[nH]3)cc2)CC(C)O1 (stereo not given),12*,8,24*,0,36*,18,14*
CC1(C(=O)NS(=O)(=O)c2cccc(Cl)c2)CCN1C(=O)Cc1ccc(-c2ccccc2)cc1 (stereo not given),9.0*,-8,3,0,nt,8,6
CCN1C(=O)[C@@H]2[C@@H](c3ccc(-c4cccc(Cl)c4)c(OC)c3)N3CCCC[C@@]3(C(=O)OC)[C@@H]2C1=O,9.9*,25,13,0,-2,20*,16*
O=C(Oc1cccc(NC(=O)c2cccs2)c1)c1cccc(S(=O)(=O)N2CCCC2)c1,11*,36,18,0,2,27*,17*
CCOc1ccccc1NS(=O)(=O)c1ccc(-c2cnc(C3CC3)o2)cc1,9.9*,13,7,0,1,0,5
O=C(/C=C/c1ccc(S(=O)(=O)NCc2ccco2)cc1)NCc1ccccc1Cl,9.9*,13,17,0,-3,0,4
Cc1ccc(NC(=S)NC(=O)c2c(-c3ccccc3Cl)noc2C)cc1,10.0*,29,11,0,-3,26*,14*
COc1ccccc1CCn1cnc(-c2ccc(Cl)cc2)c1CC(C)C,0,nt,5,1,nt,nt,nt
Nc1[nH]c(C(=O)c2ccccc2)c(-c2ccccc2C(F)(F)F)c1C(=O)NCCc1c[nH]c2ccccc12,9.4*,9,7,-1,nt,7,5
Cc1ccc(S(=O)(=O)N2C[C@H]3C(=O)C[C@@H](c4ccccc4)N(S(=O)(=O)c4ccc(C)cc4)[C@H]3C[C@H]2c2ccccc2)cc1,0,42,-6,0,nt,nt,nt
CCOC(=O)C1=CCN(S(=O)(=O)c2ccc(Cl)cc2)C1c1ccc(Br)cc1 (stereo not given),4,nt,5,0,nt,nt,nt
CS(=O)(=O)N1CCc2cc(C(=O)Nc3ccc(Br)cc3)ccc21,9.0*,6,2,0,-3,-11,0
CC(C)(c1ccccc1)c1ccc(OCCn2cnc3ccccc3c2=O)cc1,9.6*,33,16,0,21*,27*,15*
O=C(NCCn1cc(SCc2ccccc2)c2ccccc21)c1ccccc1F,10*,28,16,0,-7,12,9.2*
S=C(Nc1ccccc1)Nc1ccc(OCc2ccccc2)cc1,1,-6,7,-1,9,nt,nt
CC(C)CC1NC(=O)c2cc(Cl)ccc2-n2c1nc1cc(F)ccc1c2=O (stereo not given),8.7*,nt,3,1,nt,0,-1
SMILES,ADAM17 inh,FAS TE block,ADAM10 inh,KLK7 zymogen act,NR3A LBD binder,ADAM10 ctr,ADAM17 confirm
CC[C@@H]1C=C(C(=O)O)[C@H](c2ccc(Cl)cc2)N1S(=O)(=O)c1ccc(C)cc1,8.6*,-11,1,0,3,10,5
CCNC(=O)N1CCN(c2ccc(N3CCN(C(=O)NCC)[C@@H](C)C3)c(C)c2)[C@@H](C)C1,-4,nt,-9,0,nt,nt,nt
COc1ccc(CNC(=O)C[C@@H]2C[C@H]3c4cc(NC(=O)NC5CCCC5)ccc4O[C@H]3[C@H](CO)O2)cc1,9.1*,-3,6,2,nt,0,3
Cc1onc(-c2ccccc2Cl)c1C(=O)NC(=S)Nc1ccc(C(C)C)cc1,3,31,9,0,-1,nt,nt
COc1ccc(NC(=O)N(C)C[C@H]2Oc3ccc(NC(=O)Nc4ccc(C(F)(F)F)cc4)cc3C(=O)N([C@H](C)CO)C[C@@H]2C)cc1,8.7*,2,14,0,7,36*,18*
COc1ccc(/C=N/NC(=O)C(=O)/C=C2\NC3(CCCC3)Cc3ccccc32)cc1,11*,11,10,-3,1,9,8
Cc1ccc(C(=O)OCC(=O)c2c[nH]c3ccccc23)cc1S(=O)(=O)N1CCOCC1,10.0*,7,-3,-1,-4,-7,3
Cc1ccccc1-c1ccc2c(c1)[C@@H]1C[C@H]3[C@@H](CN1CC2)[C@H](C)OC(C1CCCCC1)N3C (stereo not given in full),-6,nt,-25,0,nt,nt,nt
COCc1cc(N2CCN(C(=O)OC(C)(C)C)C[C@H]2C)ccc1N1CC[C@@H](O)C1,-6,nt,-11,0,nt,nt,nt
Cc1[nH]c2ccccc2c1CC(=O)Nc1ccc(N(C)c2cccnc2)c(-c2ccc(F)c(F)c2)c1,-6,nt,-18,-1,nt,nt,nt
COCCNC(=O)c1c(N)[nH]c(C(=O)c2ccc(Br)cc2)c1-c1ccc(Br)cc1,-3,nt,-9,0,nt,nt,nt
